{"source": "PubChem BioAssay (NCATS)", "data": [{"assay": "qHTS drug screen for cell cycle checkpoint inhibitors in PARPi-resistant BRCA-mutant ovarian cancer cell lines. (AID 1963452)", "settings": "PEO1/OlaR viability, CellTiter-Glo luminescence, 96 h; measured here: PEO1 parental Z-AUC; stronger effect = lower value", "how_it_was_run": "(§1)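 PEO1, PEO4 and PEO1/OlaR ovarian cancer cells, 600 per well, exposed 96 h at 37C to a dilution series. Viability read by CellTiter-Glo luminescence, normalized to DMSO and empty wells; activity summarized as Z-AUC.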", "values": [{"molecule": "Cc1cnc(C(=O)O)c[n+]1[O-]", "Z-AUC": -0.301}, {"molecule": "NC(=O)c1cnc(-c2ccc(C3(N)CCC3)cc2)c(-c2ccccc2)c1", "Z-AUC": -0.472}, {"molecule": "CCOC(CN1C(=O)[C@](CC(=O)Nc2ccc(C)cc2)(NC(=O)Nc2ccc(C)cc2)c2ccccc21)OCC", "Z-AUC": 1.06}]}, {"assay": "qHTS drug screen for cell cycle checkpoint inhibitors in PARPi-resistant BRCA-mutant ovarian cancer cell lines. (AID 1963452)", "settings": "PEO1/OlaR viability, CellTiter-Glo luminescence, 96 h; measured here: PEO4 Z-AUC; stronger effect = lower value", "how_it_was_run": "as §1", "values": [{"molecule": "Cc1ccn(-c2ccc(-c3ncco3)cc2)c(=O)c1-c1ccc2nc(N)ncc2c1", "Z-AUC": 1.07}, {"molecule": "Oc1ccc(C2=Cc3ccc(O)cc3OC2)cc1", "Z-AUC": -0.812}, {"molecule": "COc1ccc(Cc2ccc(NC(N)=O)cc2)cc1-c1cccc(Cl)c1", "Z-AUC": 0.315}, {"molecule": "COc1ccc2cc(-c3nc(-c4ccc(S(C)=O)cc4)[nH]c3-c3ccncc3)ccc2c1", "note": "(configuration not stated)", "Z-AUC": -0.281}, {"molecule": "COc1cc(NC(=O)c2ccc(-c3ccc(Cl)cc3)o2)cc(OC)c1", "Z-AUC": -0.303}, {"molecule": "CN[C@@H](C)C(=O)N[C@H]1CN(C(=O)CC(C)C)CC[C@H]2CC[C@@H](C(=O)NC(c3ccccc3)c3ccccc3)N2C1=O", "Z-AUC": -0.22}, {"molecule": "C[C@H](NC(=O)c1sccc1OCc1ccc(Cl)cc1)c1ccccc1", "Z-AUC": -0.0391}, {"molecule": "O=C(O)C(O)Cc1ccc(O)c(O)c1", "note": "(configuration not stated)", "Z-AUC": 0.735}, {"molecule": "N#CC1(c2ccc(NC(=O)c3cccnc3NCc3ccncc3)cc2)CCCC1", "Z-AUC": 1.27}, {"molecule": "CC(C)(C)NC(=O)Nc1cccc(Nc2ncc(F)c(NC(C)(C)CO)n2)c1", "Z-AUC": -1.05}, {"molecule": "CCCCCNC(=O)N1CCC(CN(Cc2ccc(Cl)cc2)Cc2ccc([N+](=O)[O-])s2)C1", "note": "(configuration not stated)", "Z-AUC": -0.734}, {"molecule": "COc1cccc(-c2cc(=O)c3ccccc3o2)c1N", "Z-AUC": -0.869}, {"molecule": "O=C(NCc1ccccc1)c1csc(Nc2ccncn2)n1", "Z-AUC": 0.922}, {"molecule": "Clc1cc(Cl)cc(CNc2ncncc2-c2ccc3c(c2)OCO3)c1", "Z-AUC": -0.467}]}]}
